In PubChem BioAssay:

test: yeast transport mutant growth inhibition pilot in 384-well plates, post-Golgi transport modulator project (AID 636; in the data active = inhibition above about 31%); settings: absorbance 615 nm, about 18 h, hits give high values

inhibition, inactive:
C=C(c1cccc2ccccc12)P(=O)(O)O -6.45%
COc1cc(NC(=O)c2cc(CC(C)C)on2)c(OC)cc1Cl 1.15%
COc1ccccc1-n1c(SCC(N)=O)nnc1-c1ccccc1 -7.11%
Cc1coc2cc3oc(=O)c4c(c3cc12)CCC4 -2.7%
COc1ccc(NC(=O)CN2CCN(S(=O)(=O)c3ccc(Cl)cc3)CC2)cc1 -6.18%
COc1cc(-c2nc(S(=O)(=O)c3ccccc3)c(N3CCOCC3)o2)cc(OC)c1OC -3.16%
CCC(C)(C)NC(=O)C(OC(=O)c1ccco1)c1ccccc1OC (stereo not given) -3.65%
COc1ccc(-n2nnc3c(=O)n(C/C=C/c4ccccc4)cnc32)cc1 -6.62%
Cc1ccc(S(=O)(=O)N2CCOCC2)cc1C(=O)Nc1ccccn1 -6.76%
CCOc1ccccc1NC(=O)NC1CCN(CC(=O)Nc2ccc3c(c2)OCCO3)CC1 -0.39%
O=C(CCNS(=O)(=O)c1ccc(Cl)cc1)NCc1ccccn1 -5.26%
COCCNC(=O)CSc1nc(-c2ccc(OC)c(OC)c2)cc(C(F)(F)F)n1 1.84%
CCOc1ccc2ccccc2c1/C=N/n1cncn1 -5.53%
CCOC(=O)C1CCCN(C(=O)c2cc(=O)c3ccccc3o2)C1 (stereo not given) -2.89%
COc1ccc(CN(C(=O)c2oc3ccccc3c2C)C2CCS(=O)(=O)C2)cc1 (stereo not given) -4.13%
COC(=O)CCc1c(C)c(C#N)c2nc3ccccc3n2c1N1CCCC1 -8.24%
COC(=O)c1ccccc1NC(=O)c1noc2c1CCC2 -7.37%
Cc1ccc(S(=O)(=O)NCC(=O)N(CC(=O)NC2CCCCC2)Cc2ccco2)cc1 -5.87%
O=C(CNC1CCCCCC1)Nc1ccc(S(=O)(=O)NC2CC2)cc1 -4.53%
Cn1c2c(c(=O)n(C)c1=O)C(c1cccc(Br)c1)C1C(=O)c3ccccc3C1=N2 (stereo not given) 0.27%
CC(C)Nc1ncnc2c1cnn2-c1ccccc1 0%
CN(C)/C=C(\C#N)c1nc2ccccc2[nH]1 2.37%
Oc1ccc2[nH]cnc2c1CN1CCCCC1 -5.39%
COc1ccc(S(=O)(=O)C(C#N)c2nc3ccccc3nc2N2CCCC(C)C2)cc1 (stereo not given) -2.21%
Cc1ccc(S(=O)(=O)N(CC(=O)NCc2ccco2)Cc2ccccc2F)cc1 -2.67%
COc1ccc(C(=O)NCc2ccccc2OC)cc1 -6.58%
CN(C)CCN1C(=O)c2oc3ccc(Cl)cc3c(=O)c2C1c1cccc(Br)c1 (stereo not given) -1.17%
CCOC(=O)Nc1ccc(OC)cc1S(=O)(=O)N1CCCCC1 -1.84%
CCOC(=O)CSc1nnc([C@H](CC(C)C)NC(=O)OC(C)(C)C)o1 -3.6%
O=C(CSc1nnc(-c2ccccc2)c(-c2ccccc2)n1)N1CCOCC1 0%
CCOC(=O)C(C)Sc1nc2c(cnn2-c2ccc(C)cc2)c(=O)[nH]1 (stereo not given) -2.53%
O=c1c2ccccc2nnn1CSc1nnc2sc3ccccc3n12 -9.04%
COc1ncnc2c1N=C1CC(C)(C)CC(N)=C1S2 -5.07%
CCc1ccc(CNCc2cccnc2)cc1 -1.82%
O=C(NC1CCN(Cc2nnnn2CCc2ccccc2)CC1)c1ccccc1F 0.13%
COc1ccc(C(=O)N(CCCO)Cc2cc3c(C)ccc(C)c3[nH]c2=O)cc1OC -5.06%
Nc1cc(-c2ccccc2)ccc1O -7.16%
Cc1cc(NC(=O)COc2cccc3cccnc23)no1 -5.47%
Cc1cc(Br)ccc1NC(=O)CNC(=O)CSc1n[nH]c(N)n1 -6.22%
CC(=O)NCCOc1cccc(OCCNC(C)=O)c1 2.67%

test: growth suppression of yeast trafficking mutant, preliminary HTS, modulators of trafficking downstream of Golgi apparatus project, 1536-format plate, OD 615 nm (AID 637); settings: yeast transport mutant growth, absorbance 615 nm, 18 h; hits give high values

inhibition, inactive:
C=C(c1cccc2ccccc12)P(=O)(O)O 4.75%
COc1cc(NC(=O)c2cc(CC(C)C)on2)c(OC)cc1Cl -5.33%
COc1ccccc1-n1c(SCC(N)=O)nnc1-c1ccccc1 1.9%
Cc1coc2cc3oc(=O)c4c(c3cc12)CCC4 -2.86%
COc1ccc(NC(=O)CN2CCN(S(=O)(=O)c3ccc(Cl)cc3)CC2)cc1 -11%
COc1cc(-c2nc(S(=O)(=O)c3ccccc3)c(N3CCOCC3)o2)cc(OC)c1OC 12%
CCC(C)(C)NC(=O)C(OC(=O)c1ccco1)c1ccccc1OC (stereo not given) -5%
COc1ccc(-n2nnc3c(=O)n(C/C=C/c4ccccc4)cnc32)cc1 1.33%
Cc1ccc(S(=O)(=O)N2CCOCC2)cc1C(=O)Nc1ccccn1 -3.17%
CCOc1ccccc1NC(=O)NC1CCN(CC(=O)Nc2ccc3c(c2)OCCO3)CC1 7.54%
O=C(CCNS(=O)(=O)c1ccc(Cl)cc1)NCc1ccccn1 -1.83%
COCCNC(=O)CSc1nc(-c2ccc(OC)c(OC)c2)cc(C(F)(F)F)n1 -2.3%
CCOc1ccc2ccccc2c1/C=N/n1cncn1 1.64%
CCOC(=O)C1CCCN(C(=O)c2cc(=O)c3ccccc3o2)C1 (stereo not given) -0.95%
COc1ccc(CN(C(=O)c2oc3ccccc3c2C)C2CCS(=O)(=O)C2)cc1 (stereo not given) -11.1%
COC(=O)CCc1c(C)c(C#N)c2nc3ccccc3n2c1N1CCCC1 8.67%
COC(=O)c1ccccc1NC(=O)c1noc2c1CCC2 2.55%
Cc1ccc(S(=O)(=O)NCC(=O)N(CC(=O)NC2CCCCC2)Cc2ccco2)cc1 4.76%
O=C(CNC1CCCCCC1)Nc1ccc(S(=O)(=O)NC2CC2)cc1 -0.48%
Cn1c2c(c(=O)n(C)c1=O)C(c1cccc(Br)c1)C1C(=O)c3ccccc3C1=N2 (stereo not given) 1.43%
CC(C)Nc1ncnc2c1cnn2-c1ccccc1 -8.33%
CN(C)/C=C(\C#N)c1nc2ccccc2[nH]1 -8.36%
Oc1ccc2[nH]cnc2c1CN1CCCCC1 3.28%
COc1ccc(S(=O)(=O)C(C#N)c2nc3ccccc3nc2N2CCCC(C)C2)cc1 (stereo not given) 6.67%
Cc1ccc(S(=O)(=O)N(CC(=O)NCc2ccco2)Cc2ccccc2F)cc1 -5.97%
COc1ccc(C(=O)NCc2ccccc2OC)cc1 -3.17%
CN(C)CCN1C(=O)c2oc3ccc(Cl)cc3c(=O)c2C1c1cccc(Br)c1 (stereo not given) -5.5%
CCOC(=O)Nc1ccc(OC)cc1S(=O)(=O)N1CCCCC1 -1.8%
CCOC(=O)CSc1nnc([C@H](CC(C)C)NC(=O)OC(C)(C)C)o1 -3.71%
O=C(CSc1nnc(-c2ccccc2)c(-c2ccccc2)n1)N1CCOCC1 -5.48%
CCOC(=O)C(C)Sc1nc2c(cnn2-c2ccc(C)cc2)c(=O)[nH]1 (stereo not given) -11.2%
O=c1c2ccccc2nnn1CSc1nnc2sc3ccccc3n12 -1.43%
COc1ncnc2c1N=C1CC(C)(C)CC(N)=C1S2 -2.3%
CCc1ccc(CNCc2cccnc2)cc1 -2%
O=C(NC1CCN(Cc2nnnn2CCc2ccccc2)CC1)c1ccccc1F -0.5%
COc1ccc(C(=O)N(CCCO)Cc2cc3c(C)ccc(C)c3[nH]c2=O)cc1OC 2.46%
Nc1cc(-c2ccccc2)ccc1O 8.33%
Cc1cc(NC(=O)COc2cccc3cccnc23)no1 -2.79%
Cc1cc(Br)ccc1NC(=O)CNC(=O)CSc1n[nH]c(N)n1 8.41%
CC(=O)NCCOc1cccc(OCCNC(C)=O)c1 -3.17%
